Measured values as given in PubChem BioAssay.

Key:
[1] = test system: Human papillomavirus type 1a protein E7 (residues 44-93); test: HPV1a E7 fragment binders on microarrays, primary screen, biochemical, small-molecule microarray, residues 44-93, 635 nm fluorescence (AID 1108); conditions: small-molecule microarray binding, fluorescence 635 nm; higher = more signal;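 further: E7 fragment applied at 1 µg/mL in TBST for 1 h at 4 C; score combines spot fluorescence with its signal to noise ratio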
[2] = modulators of HCV replicon luciferase signal, primary screen, HCV replication inhibitor project, Huh7 cells, luciferase reporter (AID 1109); conditions: 48 h, higher = more signal;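 further: huh7 hepatoma cells harbouring a luciferase neomycin HCV replicon reporter; luciferase luminescence as measure of HCV replicon replication; test concentration not given here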
[3] = molecular target: Left-right determination factor 2 (Homo sapiens) (UniProt O00292); test: LEFTY2 binders on small-molecule microarrays, primary screen, biochemical, small-molecule microarray, 635 nm fluorescence scan (AID 1110); conditions: LEFTY2 binding, higher = more signal
Chain of Left-right determination factor 2 (Homo sapiens) (O00292 whole entry, looked up): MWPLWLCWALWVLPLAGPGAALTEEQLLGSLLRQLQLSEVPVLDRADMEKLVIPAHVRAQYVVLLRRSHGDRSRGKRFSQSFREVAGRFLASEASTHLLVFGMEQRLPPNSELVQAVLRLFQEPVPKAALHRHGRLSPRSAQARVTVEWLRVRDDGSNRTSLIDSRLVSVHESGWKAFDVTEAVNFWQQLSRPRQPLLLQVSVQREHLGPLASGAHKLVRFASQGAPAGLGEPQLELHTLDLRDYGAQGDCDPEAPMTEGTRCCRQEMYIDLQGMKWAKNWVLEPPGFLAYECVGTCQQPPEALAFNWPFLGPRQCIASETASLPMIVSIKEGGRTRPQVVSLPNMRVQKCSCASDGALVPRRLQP

[4] = molecular target: Calmodulin-1 (Homo sapiens) (UniProt P0DP23); test: CALM1 binders on microarrays, EGTA buffer, profiling panel, biochemical, small-molecule microarray, Cy5-labelled CALM1 (AID 1111); conditions: Cy5-CALM1 binding fluorescence, higher = more signal;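 further: labelled calmodulin applied in Tris saline Tween buffer holding calcium plus EGTA and DTT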
[5] = molecular target: Calmodulin-1 (Homo sapiens) (UniProt P0DP23); test: calcium-bound CALM1 binders on microarrays, profiling panel, artefact control for SMM control-protein annotation, biochemical, small-molecule microarray, Cy5-labelled CALM1, plus calcium (AID 1112); conditions: Cy5-CALM1 binding fluorescence, higher = more signal;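 further: score merges spot fluorescence with signal to noise from triplicate slides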
[6] = small-molecule microarray binders of probe aWnt5a, primary screen, biochemical, biotinylated probe, 635/667 nm fluorescence (AID 1113); conditions: higher = more signal;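 further: score merges 667 nm fluorescence intensity with signal-to-noise per printed feature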
[7] = small-molecule microarray binders of probe aShh, primary screen, biochemical, biotinylated probe, 635/667 nm fluorescence (AID 1114); conditions: higher = more signal;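 further: probe is biotin-labelled aShh protein from a stem cell growth factor screen; measures binding of labelled protein to compounds printed on the slide; score merges feature fluorescence at 667 nm with signal-to-noise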
[8] = small-molecule microarray binders of probe aNog, primary screen, biochemical, biotinylated probe, 635/667 nm fluorescence (AID 1115); conditions: higher = more signal;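 further: probe is biotinylated aNog protein used at 0.15 µg/mL for 1 h at 4 C; z-score combines 667 nm fluorescence of each spot with its signal to noise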
[9] = molecular target: Torsin-1A-interacting protein 1 (Homo sapiens) (UniProt Q5JTV8); test: LAP1 binders from COS7 cell lysate, primary screen, small-molecule microarray, 635/667 nm fluorescence (AID 1116); conditions: COS7-hLAP1 lysate binding, 635 nm fluorescence, higher = more signal
Chain of Torsin-1A-interacting protein 1 (Homo sapiens) (Q5JTV8 whole entry, looked up): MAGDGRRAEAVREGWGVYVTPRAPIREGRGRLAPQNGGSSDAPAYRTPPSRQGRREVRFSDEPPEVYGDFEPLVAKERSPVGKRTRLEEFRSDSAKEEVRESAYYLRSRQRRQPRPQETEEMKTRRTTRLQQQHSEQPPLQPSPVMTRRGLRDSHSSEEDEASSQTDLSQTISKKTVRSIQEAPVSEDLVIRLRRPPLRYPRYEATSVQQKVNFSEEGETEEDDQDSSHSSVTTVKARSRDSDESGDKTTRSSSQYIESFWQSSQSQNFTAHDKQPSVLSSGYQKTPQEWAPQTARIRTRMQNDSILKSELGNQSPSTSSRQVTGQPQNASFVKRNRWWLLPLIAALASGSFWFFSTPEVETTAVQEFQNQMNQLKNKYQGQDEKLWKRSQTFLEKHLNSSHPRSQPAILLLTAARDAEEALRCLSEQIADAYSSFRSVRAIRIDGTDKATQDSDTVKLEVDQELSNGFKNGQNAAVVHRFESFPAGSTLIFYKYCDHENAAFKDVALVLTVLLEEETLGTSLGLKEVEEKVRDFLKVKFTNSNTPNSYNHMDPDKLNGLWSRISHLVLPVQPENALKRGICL

[10] = molecular target: Alpha-bungarotoxin (Bungarus multicinctus) (UniProt P60615); test: alpha-bungarotoxin binders on microarray, profiling panel, artefact control for SMM control protein annotation, biochemical, small-molecule microarray, Alexa647 label, 635/667 nm fluorescence (AID 1117); conditions: alpha-BTX-A647 binding fluorescence, higher = more signal
Chain of Alpha-bungarotoxin (Bungarus multicinctus) (P60615 whole entry, looked up): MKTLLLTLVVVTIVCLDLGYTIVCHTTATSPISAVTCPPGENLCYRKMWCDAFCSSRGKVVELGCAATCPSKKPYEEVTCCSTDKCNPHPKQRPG

Row | Compound | composite z-score [1] | z-score [2] | composite z-score [3] | composite z-score [4] | composite z-score [5] | composite z-score [6] | composite z-score [7] | composite z-score [8] | composite z-score [9] | composite z-score [10]
1 | CC(=O)NCCCC[C@@H]1NC(=O)[C@H]2C[C@@H](C(=O)O)[C@@H](c3ccc(O)cc3)N2C1=O | 1.12 | -3.1 | 1.08 | 0.192 | -0.548 | 0.0825 | 0.108 | 0.005 | 0.0682 | 0.626
2 | O=C1OCC=C[C@H]2OC34C=CCN(CCN5CCOCC5)C(=O)[C@H]3N(CCO)C(=O)[C@@H]4[C@@H]12 (stereo not given in full) | 0.259 | 0.289 | -0.0919 | -0.571 | -0.932 | -0.223 | -0.321 | -0.384 | 0.0486 | -0.283
3 | COc1ccc([Si](C)(C)[C@H]2[C@H](CCn3cc([C@H](O)c4ccccc4)nn3)O[C@@]3(C(=O)N(C)c4ccccc43)[C@@H]2C)cc1 | -0.455 | -2.37 | -0.759 | 0.418 | 0.947 | -0.119 | -0.0793 | -0.266 | -0.773 | -0.909
4 | C=CC[C@@]1(C(=O)N2CCCCC2)N=C(c2ccc(OCCCO)cc2)O[C@@H]1c1ccccc1N=[N+]=[N-] | 1.46 | -1.62 | 0.227 | 1.27 | 0.613 | 0.0472 | 0.214 | 1.54 | 1.05 | 2.11
5 | CCOC(=O)C[C@H]1[C@H](OC(=O)c2cc3ccccc3oc2=O)[C@@H](NC(=O)CC(C)C)c2cc(OCCCO)ccc2N1C(=O)c1ccccc1 | 0.886 | 0.186 | 0.371 | -0.299 | -0.543 | 0.0317 | -0.0011 | 0.819 | 0.124 | 1.06
6 | CC(CO)N1C(=O)[C@@H]2C3C(=O)OCCC/C=C\[C@H]3OC23C=CCN(CCN2CCOCC2)C(=O)[C@@H]13 (stereo not given in full) | -0.201 | -0.77 | -0.0109 | -0.514 | -1.01 | -0.152 | 0.0048 | -0.272 | -0.116 | 0.0654
7 | CS(=O)(=O)CCOC(=O)C1=CC(CCCO)=CC(C2CC2)N(Cc2cc3c(cc2Br)OCO3)C=C1C(=O)OCCS(C)(=O)=O (stereo not given) | 1.07 | -1.2 | -0.0224 | 0.331 | -0.0113 | -0.0192 | -0.0035 | 0.357 | 1.11 | 0.598
8 | O=C(O)C1N=C(c2ccc(OCCCO)cc2)N(c2ccccc2)O1 (stereo not given) | 1.13 | -0.643 | 0.509 | 0.37 | -0.218 | -0.0478 | -0.0769 | -0.402 | 0.435 | 0.447
9 | Cc1ccc(S[C@]2(C(=O)NCC(C)C)CC(=O)N(Cc3cc(C(F)(F)F)cc(C(F)(F)F)c3)[C@@H]2c2ccc(CO)cc2)cc1 | -0.716 | -0.297 | -0.419 | -0.909 | -0.468 | 0.168 | -0.153 | -0.468 | 0.489 | -0.0201
10 | [N-]=[N+]=Nc1ccccc1C[C@]1(C(=O)NCc2ccccc2)N=C(c2ccc(OCCCO)cc2)O[C@H]1c1ccccc1N=[N+]=[N-] | 1.42 | -2.34 | -0.366 | 1.99 | 0.177 | 0.164 | 0.149 | -0.237 | 1.02 | 1.48
11 | C=CCC(OC(C)=O)[C@@H]1[C@@H](N(Cc2ccc(-c3ccccc3)cc2)C(=O)Cc2ccc(F)cc2)c2cc(OCCCO)ccc2N1C(=O)c1ccc2ccccc2c1 (stereo not given in full) | 0.0163 | -0.381 | -0.0251 | -0.0052 | 0.28 | -0.141 | -0.221 | -0.0632 | 0.402 | -0.0517
12 | C=CCC(OC(C)=O)[C@@H]1[C@@H](N(Cc2ccc(-c3cccc(C(F)(F)F)c3)o2)C(=O)Cc2ccc(OC)cc2)c2cc(OCCCO)ccc2N1C(=O)c1ccc2ccccc2c1 (stereo not given in full) | -0.759 | 0.613 | -0.394 | -0.477 | -0.506 | -0.124 | -0.214 | -0.261 | -0.157 | -0.0185
